In the OligoGym collection:

These sequences were tested against ZNF20 (assay: pooled miR-30 sensor sort-seq; sequence = guide strand). Conditions: shRNA.
Note: reference of the scale not given here.

**Q.** With TTTCTGTACATTCTTTACCATC as the sequence, how does the sensor-assay potency score (higher = more potent) read?
**A.** The sensor-assay potency score (higher = more potent) was -1.72.

**Q.** For TAGTGCAAGCTTTATCATGTGA, which sensor-assay potency score (higher = more potent) is on record?
**A.** The sensor-assay potency score (higher = more potent) was -0.356.

**Q.** How did the sensor-assay potency score (higher = more potent) turn out when TTTCTCTCCACTGTGCGTCCTT was run?
**A.** Its sensor-assay potency score (higher = more potent) is -0.157.

**Q.** Which sensor-assay potency score (higher = more potent) does the source give for TTCTATATGGATTCTCTCCATA here?
**A.** The sensor-assay potency score (higher = more potent) was -1.01.

**Q.** With TTCAATGTTCTGAACTTTCCAT as the sequence, how does the sensor-assay potency score (higher = more potent) read?
**A.** Its sensor-assay potency score (higher = more potent) is -0.266.

**Q.** Which sensor-assay potency score (higher = more potent) does the source give for TAAGACTTAGATTTCTCCTGGG here?
**A.** The sensor-assay potency score (higher = more potent) was 0.935.

**Q.** TATTAAGAGATGAATGACCCGT was tested. Which sensor-assay potency score (higher = more potent) did it give?
**A.** The sensor-assay potency score (higher = more potent) was -0.0204.

**Q.** For TTTCACATGGTGTTATTCCAGG, which sensor-assay potency score (higher = more potent) is on record?
**A.** Its sensor-assay potency score (higher = more potent) is -0.755.

**Q.** How did the sensor-assay potency score (higher = more potent) turn out when TACCACAGTGCTTACATTCATA was run?
**A.** The sensor-assay potency score (higher = more potent) was -0.662.

**Q.** Which sensor-assay potency score (higher = more potent) does the source give for TTGTATTACGAAACCATCCAAG here?
**A.** Its sensor-assay potency score (higher = more potent) is -0.687.

**Q.** For TTTCTCTTTAGTGCAAGCTTTA, which sensor-assay potency score (higher = more potent) is on record?
**A.** Its sensor-assay potency score (higher = more potent) is -0.882.

**Q.** For TGAAGTTGTGAAGCACATCTAA, which sensor-assay potency score (higher = more potent) is on record?
**A.** Its sensor-assay potency score (higher = more potent) is -0.501.

These sequences were tested against ZNF213 in the same assay as above. Conditions: shRNA.

**Q.** Which sensor-assay potency score (higher = more potent) does the source give for TGTCTGGCCTGGCACCACCGGC here?
**A.** The sensor-assay potency score (higher = more potent) was -1.68.

**Q.** TTGAGCCCAAAACCCAGGGTGG was tested. Which sensor-assay potency score (higher = more potent) did it give?
**A.** Its sensor-assay potency score (higher = more potent) is -1.3.

**Q.** Which sensor-assay potency score (higher = more potent) does the source give for TCGGGTTCCGCCTCCTCCGAGG here?
**A.** Its sensor-assay potency score (higher = more potent) is -1.19.

**Q.** With TTTGAGCCCAAAACCCAGGGTG as the sequence, how does the sensor-assay potency score (higher = more potent) read?
**A.** Its sensor-assay potency score (higher = more potent) is -0.556.

**Q.** How did the sensor-assay potency score (higher = more potent) turn out when TTTCACTGGCTGCTTCTGTAGG was run?
**A.** The sensor-assay potency score (higher = more potent) was -0.917.

**Q.** How did the sensor-assay potency score (higher = more potent) turn out when TCACTTTGGCCTTTGAGCCCAA was run?
**A.** The sensor-assay potency score (higher = more potent) was -0.58.

**Q.** For TTCGGAATCCCTGCCATCCTCA, which sensor-assay potency score (higher = more potent) is on record?
**A.** The sensor-assay potency score (higher = more potent) was -0.738.

**Q.** For TCACTGGCTGCTTCTGTAGGTC, which sensor-assay potency score (higher = more potent) is on record?
**A.** Its sensor-assay potency score (higher = more potent) is -0.833.

**Q.** Which sensor-assay potency score (higher = more potent) does the source give for TAATACTCTTCTGTTGCCCTTT here?
**A.** The sensor-assay potency score (higher = more potent) was 0.353.

**Q.** ATCCCTGCCATCCTCATGCTGG was tested. Which sensor-assay potency score (higher = more potent) did it give?
**A.** Its sensor-assay potency score (higher = more potent) is -1.09.

**Q.** Which sensor-assay potency score (higher = more potent) does the source give for TTCTGTAGGTCCTCCACCAAGG here?
**A.** Its sensor-assay potency score (higher = more potent) is -1.39.

**Q.** For TGTAGGTCCTCCACCAAGGCGA, which sensor-assay potency score (higher = more potent) is on record?
**A.** The sensor-assay potency score (higher = more potent) was -0.787.

What follows are sequences tested against ZNF214 in the same assay as above. Conditions: shRNA.

**Q.** For TCTGATGAAAGTGAACTCCGGA, which sensor-assay potency score (higher = more potent) is on record?
**A.** Its sensor-assay potency score (higher = more potent) is 0.913.

**Q.** TAGAACTGTGACTAAAACCCTT was tested. Which sensor-assay potency score (higher = more potent) did it give?
**A.** Its sensor-assay potency score (higher = more potent) is -0.352.

**Q.** Which sensor-assay potency score (higher = more potent) does the source give for TCTTGTGGAAAACACACCGTGA here?
**A.** Its sensor-assay potency score (higher = more potent) is -0.342.

**Q.** TCTTTGATGAGTGTGAAGCTTT was tested. Which sensor-assay potency score (higher = more potent) did it give?
**A.** Its sensor-assay potency score (higher = more potent) is -0.426.

**Q.** For TTAACCATTCCTGACACTGGGA, which sensor-assay potency score (higher = more potent) is on record?
**A.** Its sensor-assay potency score (higher = more potent) is -0.384.

**Q.** For TAAACTTTGATTAAAGCTGTTA, which sensor-assay potency score (higher = more potent) is on record?
**A.** The sensor-assay potency score (higher = more potent) was -0.478.

**Q.** For TCTACTGACATGACATTTGTGT, which sensor-assay potency score (higher = more potent) is on record?
**A.** Its sensor-assay potency score (higher = more potent) is 0.423.

**Q.** For TTGGATGTCTATACAAGTCTGA, which sensor-assay potency score (higher = more potent) is on record?
**A.** Its sensor-assay potency score (higher = more potent) is 0.602.

**Q.** With TATACAAGTCTGATCTCTGAGA as the sequence, how does the sensor-assay potency score (higher = more potent) read?
**A.** Its sensor-assay potency score (higher = more potent) is -0.855.

**Q.** Which sensor-assay potency score (higher = more potent) does the source give for TGAGCTGTGACTAAAGTCCTTT here?
**A.** Its sensor-assay potency score (higher = more potent) is -0.611.

**Q.** With TTTTATAGAATTTCTCTTCTGT as the sequence, how does the sensor-assay potency score (higher = more potent) read?
**A.** Its sensor-assay potency score (higher = more potent) is 1.04.

**Q.** With TTATAGAATTTCTCTTCTGTGT as the sequence, how does the sensor-assay potency score (higher = more potent) read?
**A.** Its sensor-assay potency score (higher = more potent) is -0.222.

These sequences were tested against ZNF219 in the same assay as above. Conditions: shRNA.

**Q.** For TGTAGGTGATACTTGAGCGAGC, which sensor-assay potency score (higher = more potent) is on record?
**A.** Its sensor-assay potency score (higher = more potent) is -0.911.

**Q.** For TTCCGCAGAAAGGACAATCCTT, which sensor-assay potency score (higher = more potent) is on record?
**A.** The sensor-assay potency score (higher = more potent) was -0.585.

**Q.** With TGGAGTATCGCTGCAGATCCAG as the sequence, how does the sensor-assay potency score (higher = more potent) read?
**A.** The sensor-assay potency score (higher = more potent) was -1.26.
